Data on 40 sequences can be found in the supplement of paper PMC6555819.

The first test concerns PPARg:RXRa DBDmut IVT, anti-RXR (DBD mutation: RXRa K156A/R161A, NR concentration 270 nM, RXRa partner concentration 90 nM). The experiment in a line: PBM binding z-score (relative to random genomic background probes); higher = stronger binding; sequences stand for … in GC…GCGATTGACAGCGTAGAATGAAGG
The gist of the method:
(§1)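 Custom Agilent 4×180K protein-binding microarrays carried double-stranded probes, each with a 34-nt variable region. These regions held direct-repeat seeds, single-nucleotide variants, half-site ablations and random human genomic background sequences. Ligand-free nuclear receptor dimers were incubated on the arrays for 1 h, antibodies against each partner (one per run) detected binding, and scanned fluorescence was regression-normalized. Binding z-scores take the random background probes as reference.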
The sequence ATCGAAATGTCGAGGTGAGTATAGAGAAAGGGAA registered a PBM binding z-score of -0.755.

ACTAGCAGGCCCAGTTTGGGTCACTCAAACAAAG returned a PBM binding z-score of -0.917.

For CCTAGTTGGTCGGGAGGTCACACACCGGATATGA, the PBM binding z-score is -0.134.

ATCTCTAGGTAAAGACAGTTCAGTGAATGCAAAT had a PBM binding z-score of 2.12.

Turning to CCGATTGGGGCAAGGTTACCATAACGCACAGCCA, the PBM binding z-score is 1.32.

Regarding GCTGTTAGGTCAACTGATGGTCAGCTAAAGCTCG, the PBM binding z-score was determined as 4.04.

AGAATGAGGTTATACGTAGTTCAGGGAAGAAAGT came in with a PBM binding z-score of 3.46.

Sequence CCTTGTTGGTCAAGGTCACACACGCTATAGGTAC yielded a PBM binding z-score of 2.48.

CGTCCAAGGTCAGAGAGGTCAGTTAATGCCGAGT yielded a PBM binding z-score of 3.01.

The sequence TCGAGTAGGTCAGGGGCATTCAGAATGGCGTCGA gave a PBM binding z-score of 4.91.

On to GCAGACAGGTGAAACGCAGGAAACTCAGGGTGGC, for which the PBM binding z-score came out at 0.874.

With ACTCGGAGAACAAAGGTCAGAGCTACGCCAGTGA, the PBM binding z-score came out at 0.49.

ATCTCTAGGTAAAGATAGATCAGTGAATGCAAAT returned a PBM binding z-score of 1.89.

Consider CGTCCAAGGGCAAAGGTCAGTGAAGAGATGACGG, for which the PBM binding z-score was determined as 1.01.

Consider TCTCGGAGGACACGAACGGTCAGAGCTCGACATC, for which the PBM binding z-score stood at 1.13.

As for GCGACTGGGGTATCAGCAGGTTACCATAACTTAA, the PBM binding z-score is 1.21.

For ATCTCTAGGTAAAAAGTTCAGTGAAAGAGAGGAC, the PBM binding z-score is 1.79.

In the case of CTCGAAAGGTCGGTTAAGGTGAGTATACGGATAA, the PBM binding z-score worked out at 0.549.

The sequence GCTGCTAGGTCAGGTTGGTCACCTAACGGGTACG displayed a PBM binding z-score of 2.48.

Turning to GGAACGAGGGCAAAGTTGATAGCATCTGTCGACG, the PBM binding z-score was 3.97.

In the case of CCTTACGGGTGACTGACAGGTTATAGCATTTGGA, the PBM binding z-score worked out at 1.95.

Regarding AATCCAGGGTCATCGTAGGCCAGAGTACGCACAG, the PBM binding z-score was 2.54.

ACTAGCAGGCCAAGTCTGGGTCACTCAAACAAAG returned a PBM binding z-score of 2.25.

For the sequence ATCTCTAGGTAAGACTAAGTTCAGTGAAGAACGC, the PBM binding z-score turned out to be 1.81.

Take CAAACTAGGTCAGCGGAAGGTCAAAGTCCGCATG: the PBM binding z-score was 7.81.

GATACAGGGTCAAGGCCGGAGTACGCGTATTGAT gave a PBM binding z-score of 2.69.

For GCGTACGGGTCAAAGGTTATAGCATGAATAGAAT, the PBM binding z-score stood at 2.3.

On to CGATCGAGGGCATGAGTTGATAGCAAATGCCGAT, for which the PBM binding z-score is 2.46.

Consider GTACCTAGGTGAATAGGTCGTTGATGAGTAGGCG, for which the PBM binding z-score stood at 2.96.

Consider TCTATTAGTTTATTAGGGCAACCGAAACAGCGGA, for which the PBM binding z-score is 4.65.

GCTCGGCGGACAAGGTCAGAGCTTTGTCCGTAGA gave a PBM binding z-score of -0.55.

ACTAGCAGGCCAAGGGTCTCTCAAGATTAGTCCG gave a PBM binding z-score of 0.281.

With GCTGCTAGGTCAGGTTGGTCAGATAACGGGTACG, the PBM binding z-score came to 2.83.

GCTAGCAGGCCATTTGAGTCACTCAATGACGGGC: the PBM binding z-score amounted to 0.829.

Sequence CGAACGAGGGCATGCGTTGATAGCAAATGCCGAT had a PBM binding z-score of 2.51.

In turn, AATAGCAGGCCAAGTTTGGGTCACTCAAACAAAG registered a PBM binding z-score of 1.2.

For the sequence TCTAGTTCGTCAAAGGTCACACACTCGAAATGCG, the PBM binding z-score worked out at 2.89.

Sequence ACTTACGGGTCAACGAGGTTATAGTACGCGTATA came in with a PBM binding z-score of 3.12.

With AGAATGAGGGCAATGAGTTGATAGCACGGGTGGC, the PBM binding z-score was found to be 4.59.

Sequence ACTAGCAGGCCAAGTTTGGGTCACTGAAACAAAG displayed a PBM binding z-score of 0.913.

The test system of the next test is PPARg:RXRa IVT, anti-PPARg (NR concentration 270 nM, RXRa partner concentration 90 nM). Described as above. The gist of the method: as §1
As to ATCGAAATGTCGAGGTGAGTATAGAGAAAGGGAA, the PBM binding z-score was found to be 0.414.

The sequence ACTAGCAGGCCCAGTTTGGGTCACTCAAACAAAG returned a PBM binding z-score of 0.48.

Turning to CCTAGTTGGTCGGGAGGTCACACACCGGATATGA, the PBM binding z-score is 1.89.

Sequence ATCTCTAGGTAAAGACAGTTCAGTGAATGCAAAT gave a PBM binding z-score of 1.73.

In the case of CCGATTGGGGCAAGGTTACCATAACGCACAGCCA, the PBM binding z-score came out at 1.29.

Turning to GCTGTTAGGTCAACTGATGGTCAGCTAAAGCTCG, the PBM binding z-score stood at 2.94.

In turn, AGAATGAGGTTATACGTAGTTCAGGGAAGAAAGT registered a PBM binding z-score of 2.53.

Take CCTTGTTGGTCAAGGTCACACACGCTATAGGTAC: the PBM binding z-score was 3.71.

On to CGTCCAAGGTCAGAGAGGTCAGTTAATGCCGAGT, for which the PBM binding z-score came to 3.3.

Take TCGAGTAGGTCAGGGGCATTCAGAATGGCGTCGA: the PBM binding z-score worked out at 5.07.

As for GCAGACAGGTGAAACGCAGGAAACTCAGGGTGGC, the PBM binding z-score stood at 0.378.

ACTCGGAGAACAAAGGTCAGAGCTACGCCAGTGA displayed a PBM binding z-score of 2.78.

With ATCTCTAGGTAAAGATAGATCAGTGAATGCAAAT, the PBM binding z-score was determined as 1.61.

Regarding CGTCCAAGGGCAAAGGTCAGTGAAGAGATGACGG, the PBM binding z-score stood at 4.07.

TCTCGGAGGACACGAACGGTCAGAGCTCGACATC registered a PBM binding z-score of -0.161.

With GCGACTGGGGTATCAGCAGGTTACCATAACTTAA, the PBM binding z-score stood at 0.938.

ATCTCTAGGTAAAAAGTTCAGTGAAAGAGAGGAC had a PBM binding z-score of 2.04.

CTCGAAAGGTCGGTTAAGGTGAGTATACGGATAA showed a PBM binding z-score of 1.14.

On to GCTGCTAGGTCAGGTTGGTCACCTAACGGGTACG, for which the PBM binding z-score was found to be 2.8.

The sequence GGAACGAGGGCAAAGTTGATAGCATCTGTCGACG yielded a PBM binding z-score of 4.32.

For the sequence CCTTACGGGTGACTGACAGGTTATAGCATTTGGA, the PBM binding z-score was 1.09.

On to AATCCAGGGTCATCGTAGGCCAGAGTACGCACAG, for which the PBM binding z-score stood at 4.33.

Consider ACTAGCAGGCCAAGTCTGGGTCACTCAAACAAAG, for which the PBM binding z-score stood at 3.03.

ATCTCTAGGTAAGACTAAGTTCAGTGAAGAACGC yielded a PBM binding z-score of 1.37.

CAAACTAGGTCAGCGGAAGGTCAAAGTCCGCATG registered a PBM binding z-score of 8.08.

In turn, GATACAGGGTCAAGGCCGGAGTACGCGTATTGAT yielded a PBM binding z-score of 3.81.

Sequence GCGTACGGGTCAAAGGTTATAGCATGAATAGAAT displayed a PBM binding z-score of 4.85.

With CGATCGAGGGCATGAGTTGATAGCAAATGCCGAT, the PBM binding z-score came to 1.93.

GTACCTAGGTGAATAGGTCGTTGATGAGTAGGCG came in with a PBM binding z-score of 3.55.

TCTATTAGTTTATTAGGGCAACCGAAACAGCGGA had a PBM binding z-score of 4.46.

Turning to GCTCGGCGGACAAGGTCAGAGCTTTGTCCGTAGA, the PBM binding z-score is 0.128.

In the case of ACTAGCAGGCCAAGGGTCTCTCAAGATTAGTCCG, the PBM binding z-score turned out to be 1.01.

For GCTGCTAGGTCAGGTTGGTCAGATAACGGGTACG, the PBM binding z-score was 2.3.

The sequence GCTAGCAGGCCATTTGAGTCACTCAATGACGGGC had a PBM binding z-score of -0.00694.

Turning to CGAACGAGGGCATGCGTTGATAGCAAATGCCGAT, the PBM binding z-score was found to be 1.72.

On to AATAGCAGGCCAAGTTTGGGTCACTCAAACAAAG, for which the PBM binding z-score worked out at 1.95.

TCTAGTTCGTCAAAGGTCACACACTCGAAATGCG yielded a PBM binding z-score of 3.87.

ACTTACGGGTCAACGAGGTTATAGTACGCGTATA displayed a PBM binding z-score of 4.22.

Sequence AGAATGAGGGCAATGAGTTGATAGCACGGGTGGC returned a PBM binding z-score of 3.33.

The sequence ACTAGCAGGCCAAGTTTGGGTCACTGAAACAAAG showed a PBM binding z-score of 1.45.
